# Records with an inconclusive call do not appear. Entries that show only a call come without a potency. Calls of active or inactive are those of the source. Calls come from the whole dose curve; as a rule, active = well fitted inhibition curve with a large enough effect; inconclusive = small, poorly fitted or top-dose-only effect; inactive = flat fitted curve, though single readings scatter.
# System: CP215
# Assay: qHTS profiling for inhibitors of Plasmodium falciparum proliferation (AID 504749); note: nearly all actives have a fitted effect of over 60% in size
# Conditions: P. falciparum in erythrocytes, SYBR Green DNA, 72 h; series mostly up to 28.7 µM
# Procedure, shortened: (§1)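 Quantitative HTS: compounds pinned into medium, infected erythrocytes added (0.3% parasitemia, 2.5% hematocrit), 72 h culture at 37 C under 5% CO2. Saponin/Triton lysis with SYBR Green I, overnight RT, then fluorescence read.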
# Potency is the fitted concentration of half-maximal effect.
row,SMILES,Potency
1,O=C(O)Cc1ccc(CCNS(=O)(=O)c2ccc(Cl)cc2)cc1,inactive
2,NS(=O)(=O)c1ccc(NC(=O)CCC(=O)O)cc1,inactive
3,C=CCSCC1Nc2cc(Cl)c(S(N)(=O)=O)cc2S(=O)(=O)N1 (stereo not given),inactive
4,Cc1cccc(C)c1NC(=O)CC12CCCN1CCC2,inactive
5,CC(=O)Nc1cccc(O)c1,inactive
6,CNCc1ccccc1,inactive
7,COc1ccc(C(=O)NCc2ccc(OCCN(C)C)cc2)cc1OC,inactive
8,C=CCNC(N)=S,inactive
9,NS(=O)(=O)c1cc(-c2nn[nH]n2)c(NCc2cccs2)cc1Cl,inactive
10,CCOc1ccc(C(=O)OCCN(CC)CC)cc1,inactive
11,Cc1c(N(C)C)c(=O)n(-c2ccccc2)n1C,inactive
12,CCc1cccc(CC)c1NC(=O)CN(CC(=O)O)CC(=O)O,inactive
13,COC(=O)c1cccnc1,inactive
14,Cc1ccc(S(=O)(=O)NC(=O)NC2CCCCCCC2)cc1,inactive
15,CCCCCCCCCCCCCCCCC(C(=O)O)C(O)(CC(=O)O)C(=O)O (stereo not given),inactive
16,Cn1c(=O)c2c(ncn2CCO)n(C)c1=O,inactive
17,CCCC(O)C(CC)CO (stereo not given),inactive
18,CCCCCC(N)=O,inactive

row,SMILES,Potency
1,O=C(O)c1ccc[n+]([O-])c1,inactive
2,CC(CSC(=O)c1ccccc1)C(=O)N1C[C@@H](Sc2ccccc2)C[C@H]1C(=O)O (stereo not given in full),inactive
3,CCOc1cc(NC(C)=O)ccc1C(=O)OC,inactive
4,C[C@@H](N)C(=O)O,1.69 µM (active)
5,NS(=O)(=O)c1cc2c(cc1C(F)(F)F)NCNS2(=O)=O,inactive
6,NC(=O)NS(=O)(=O)c1ccc(N)cc1,inactive
7,O=C(O)c1ccccc1C(=O)Nc1ccc(S(=O)(=O)Nc2nccs2)cc1,inactive
8,CC(=O)NS(=O)(=O)c1ccc(N)cc1,inactive
9,O=C(O)Cn1c(C(=O)Nc2nc(-c3ccccc3Cl)cs2)cc2ccccc21,inactive
10,CC(O)CCCCn1c(=O)c2c(ncn2C)n(C)c1=O (stereo not given),inactive
11,CCCCCCCCCCCCCCCCN,inactive
12,CN1CCCN=C1COC(=O)C(O)(c1ccccc1)C1CCCCC1 (stereo not given),inactive
13,NS(=O)(=O)c1ccc(C(=O)O)cc1,inactive
14,Cn1c([N+](=O)[O-])cnc1COC(N)=O,inactive
15,O=C(O)c1ccccc1OP(=O)(O)O,inactive
16,c1ccc2[nH]ccc2c1,inactive
17,O=C(OOC(=O)c1ccccc1)c1ccccc1,inactive

# System: CP217
# Assay: as above
# Conditions: P. falciparum in erythrocytes, SYBR Green DNA, 72 h; series mostly up to 28.7 µM
# Procedure, shortened: as §1
row,SMILES,outcome
1,O=C(O)Cc1ccc(CCNS(=O)(=O)c2ccc(Cl)cc2)cc1,inactive
2,NS(=O)(=O)c1ccc(NC(=O)CCC(=O)O)cc1,inactive
3,C=CCSCC1Nc2cc(Cl)c(S(N)(=O)=O)cc2S(=O)(=O)N1 (stereo not given),inactive
4,Cc1cccc(C)c1NC(=O)CC12CCCN1CCC2,inactive
5,CC(=O)Nc1cccc(O)c1,inactive
6,CNCc1ccccc1,inactive
7,COc1ccc(C(=O)NCc2ccc(OCCN(C)C)cc2)cc1OC,inactive
8,C=CCNC(N)=S,inactive
9,NS(=O)(=O)c1cc(-c2nn[nH]n2)c(NCc2cccs2)cc1Cl,inactive
10,CCOc1ccc(C(=O)OCCN(CC)CC)cc1,inactive
11,Cc1c(N(C)C)c(=O)n(-c2ccccc2)n1C,inactive
12,CCc1cccc(CC)c1NC(=O)CN(CC(=O)O)CC(=O)O,inactive
13,COC(=O)c1cccnc1,inactive
14,Cc1ccc(S(=O)(=O)NC(=O)NC2CCCCCCC2)cc1,inactive
15,CCCCCCCCCCCCCCCCC(C(=O)O)C(O)(CC(=O)O)C(=O)O (stereo not given),inactive
16,Cn1c(=O)c2c(ncn2CCO)n(C)c1=O,inactive
17,CCCC(O)C(CC)CO (stereo not given),inactive
18,CCCCCC(N)=O,inactive

row,SMILES,outcome
1,O=C(O)c1ccc[n+]([O-])c1,inactive
2,CC(CSC(=O)c1ccccc1)C(=O)N1C[C@@H](Sc2ccccc2)C[C@H]1C(=O)O (stereo not given in full),inactive
3,CCOc1cc(NC(C)=O)ccc1C(=O)OC,inactive
4,C[C@@H](N)C(=O)O,inactive
5,NS(=O)(=O)c1cc2c(cc1C(F)(F)F)NCNS2(=O)=O,inactive
6,NC(=O)NS(=O)(=O)c1ccc(N)cc1,inactive
7,O=C(O)c1ccccc1C(=O)Nc1ccc(S(=O)(=O)Nc2nccs2)cc1,inactive
8,CC(=O)NS(=O)(=O)c1ccc(N)cc1,inactive
9,O=C(O)Cn1c(C(=O)Nc2nc(-c3ccccc3Cl)cs2)cc2ccccc21,inactive
10,CC(O)CCCCn1c(=O)c2c(ncn2C)n(C)c1=O (stereo not given),inactive
11,CCCCCCCCCCCCCCCCN,inactive
12,CN1CCCN=C1COC(=O)C(O)(c1ccccc1)C1CCCCC1 (stereo not given),inactive
13,NS(=O)(=O)c1ccc(C(=O)O)cc1,inactive
14,Cn1c([N+](=O)[O-])cnc1COC(N)=O,inactive
15,O=C(O)c1ccccc1OP(=O)(O)O,inactive
16,c1ccc2[nH]ccc2c1,inactive
17,O=C(OOC(=O)c1ccccc1)c1ccccc1,inactive

# System: CP237
# Assay: as above
# Conditions: P. falciparum in erythrocytes, SYBR Green DNA, 72 h; series mostly up to 28.7 µM
# Procedure, shortened: as §1
row,SMILES,Potency
1,O=C(O)Cc1ccc(CCNS(=O)(=O)c2ccc(Cl)cc2)cc1,inactive
2,NS(=O)(=O)c1ccc(NC(=O)CCC(=O)O)cc1,inactive
3,C=CCSCC1Nc2cc(Cl)c(S(N)(=O)=O)cc2S(=O)(=O)N1 (stereo not given),inactive
4,Cc1cccc(C)c1NC(=O)CC12CCCN1CCC2,inactive
5,CC(=O)Nc1cccc(O)c1,inactive
6,CNCc1ccccc1,inactive
7,COc1ccc(C(=O)NCc2ccc(OCCN(C)C)cc2)cc1OC,inactive
8,C=CCNC(N)=S,inactive
9,NS(=O)(=O)c1cc(-c2nn[nH]n2)c(NCc2cccs2)cc1Cl,inactive
10,CCOc1ccc(C(=O)OCCN(CC)CC)cc1,inactive
11,Cc1c(N(C)C)c(=O)n(-c2ccccc2)n1C,inactive
12,CCc1cccc(CC)c1NC(=O)CN(CC(=O)O)CC(=O)O,inactive
13,COC(=O)c1cccnc1,inactive
14,Cc1ccc(S(=O)(=O)NC(=O)NC2CCCCCCC2)cc1,inactive
15,CCCCCCCCCCCCCCCCC(C(=O)O)C(O)(CC(=O)O)C(=O)O (stereo not given),inactive
16,Cn1c(=O)c2c(ncn2CCO)n(C)c1=O,inactive
17,CCCC(O)C(CC)CO (stereo not given),inactive
18,CCCCCC(N)=O,inactive

row,SMILES,Potency
1,O=C(O)c1ccc[n+]([O-])c1,inactive
2,CC(CSC(=O)c1ccccc1)C(=O)N1C[C@@H](Sc2ccccc2)C[C@H]1C(=O)O (stereo not given in full),inactive
3,CCOc1cc(NC(C)=O)ccc1C(=O)OC,inactive
4,C[C@@H](N)C(=O)O,inactive
5,NS(=O)(=O)c1cc2c(cc1C(F)(F)F)NCNS2(=O)=O,inactive
6,NC(=O)NS(=O)(=O)c1ccc(N)cc1,inactive
7,O=C(O)c1ccccc1C(=O)Nc1ccc(S(=O)(=O)Nc2nccs2)cc1,inactive
8,CC(=O)NS(=O)(=O)c1ccc(N)cc1,inactive
9,O=C(O)Cn1c(C(=O)Nc2nc(-c3ccccc3Cl)cs2)cc2ccccc21,inactive
10,CC(O)CCCCn1c(=O)c2c(ncn2C)n(C)c1=O (stereo not given),inactive
11,CCCCCCCCCCCCCCCCN,inactive
12,CN1CCCN=C1COC(=O)C(O)(c1ccccc1)C1CCCCC1 (stereo not given),inactive
13,NS(=O)(=O)c1ccc(C(=O)O)cc1,inactive
14,Cn1c([N+](=O)[O-])cnc1COC(N)=O,inactive
15,O=C(O)c1ccccc1OP(=O)(O)O,inactive
16,c1ccc2[nH]ccc2c1,inactive
17,O=C(OOC(=O)c1ccccc1)c1ccccc1,inactive
